In ChEMBL document CHEMBL4513216, “Probing the Open Global Health Chemical Diversity Library for Multistage-Active Starting Points for Next-Generation Antimalarials” (ACS Infect Dis, 2020):
Hit rate of the full screen: of about 68,000 compounds, about 2,700 (4%) showed an effect of 50% or more. The list comes from a sample in which strong results are over-represented; it also holds similar structures and randomly drawn compounds.

System: Plasmodium berghei
Experiment: Screen against P. berghei liver stage (PbLuc), transformed with Luciferase, at 2uM
Format: functional, HepG2
Conditions: tested at 2 uM

SMILES | INHIBITION
CC(C)c1cccc(S(=O)(=O)NCCCN2CCC(O)CC2)c1 | -13.21%
Cn1ccnc1CN1CCCN(C(=O)COC2CCCC2)CC1 | 28.18%
Cc1ccc(S(=O)(=O)N2CCOCC2C(N)=O)c(F)c1 (stereo unspecified) | 14.17%
COCc1cc(CC2(NCc3ccccc3Cl)COC2)no1 | 27.54%
CN1CCN(Cc2cn3c(n2)CN(CC2CC2)CC3)CC1 | 70.17%
CN(C)CCN1CCC2(CCN(C(=O)c3cccnc3)CC2)C1=O | 6.66%
O=C(c1cccc(-n2cccn2)c1)N1CCCOC(CN2CCCC2)C1 (stereo unspecified) | 33.9%
Cc1nc(C)c(C(=O)N2CCCC(n3ccnc3C)C2)s1 (stereo unspecified) | 45.49%
Cc1nc(C)n(CC2CCCN2CC(=O)NCCC2=CCCCC2)n1 (stereo unspecified) | 24.17%
O=C(N1CCCC1)N1CCN(CC2CC2)c2ncccc2C1 | -3.08%
CN1CCCN(C(=O)NCc2ccccc2Cn2cncn2)CC1 | 28.62%
CCOCCCNC(=O)C1(C)CCC(=O)N1Cc1ccccc1F (stereo unspecified) | 15.96%
O=C1CC2(CCN(c3nncs3)C2)CN1c1cccc(F)c1 (stereo unspecified) | 21.75%
CCc1nc(C2CCCN2Cc2ccno2)no1 (stereo unspecified) | -62.13%
Cc1ccccc1CN1CCC2(CC1)CN(S(=O)(=O)c1ccccc1)C2 | 43.51%
CC(=O)N1CCC2(CC1)CN(CC(C)C)CC21CCNC1=O (stereo unspecified) | 63.35%
CC(C)C(O)CCNC(=O)Nc1cc(F)ccc1-n1cccn1 (stereo unspecified) | 37.43%
CCN(CC)S(=O)(=O)N1CC[C@H](c2ccccc2)[C@H]2NCCCC[C@H]21 | 39.99%
COc1cc(N2C[C@@H](C)[C@](O)(C3CC3)C2)ncn1 | 18.38%
Cc1cc(C(=O)NCCc2cn3nc(C)sc3n2)c(C)o1 | 55.66%
O=C(Nc1ccc(I)cc1C(=O)NCCN1CCOCC1)c1ccco1 | -54.79%
CCSC(C)c1nc(-c2ccc(C)nn2)no1 (stereo unspecified) | 66.4%

SMILES | INHIBITION
Cc1n[nH]cc1CNC(=O)CCCc1cccs1 | 20.86%
O=C(c1cn(CC(=O)N2CCCCC2)c2ccccc12)C1CC1 | -27.61%
CCc1ccc(C2CC(=O)Nc3c2c(=O)[nH]n3C(C)C)cc1 (stereo unspecified) | -9.13%
CN(C)C(=O)C1OC2(CCN(C(=O)c3ccoc3)CC2)c2ccccc21 (stereo unspecified) | 25.43%
Cc1ccc2nc(C)c(C)c(C(=O)NCCCn3cnnc3)c2c1 | 10.78%
O=C1[C@H]2CN(Cc3ccncc3)C[C@H]2CN1c1cncnc1 | 54.41%
O=C(C1CCOCC1)N1C[C@H](OCc2cccnc2)[C@H]2COC[C@H]21 | 26.19%
CCc1nc(NC(=O)NCCc2cccc(C)n2)nn1C | 21.14%
CC(C)C(C)(C#N)NC(=O)Cn1cc(-c2ccccc2)cn1 (stereo unspecified) | -4.26%
Cc1ncsc1CCC(=O)NC1CCN(c2ccc(Cl)nn2)CC1 | 2.04%
CCC(CC)c1nnc(NC(=O)N2CCCC(NC(C)=O)C2)s1 (stereo unspecified) | 56.49%
O=C(N[C@@H]1CNCCC[C@H]1O)c1ccc(OCCN2CCOCC2)cc1 | 36.99%
Oc1cc(-c2ccccn2)nc(C2CCN(Cc3ccncc3)CC2)n1 | -1.49%
CC(C)COCCC(=O)Nc1c(-c2ccc(F)cc2)ncn1C | 60.43%
Cc1noc2nc(C3CCCN(Cc4cccnc4)C3)cc(C(F)F)c12 (stereo unspecified) | 39.06%
O=C(O)c1c(Cl)ncn1-c1ccccc1 | 19.33%
O=C(CC1CCN(c2cccnn2)CC1)Nc1nncs1 | -24.13%
CS(=O)(=O)Cc1nc(CNc2ccc(F)c(F)c2)cs1 | 56.49%
CS(=O)(=O)N1CCCC(Cc2ccnc(Nc3ccccn3)c2)C1 (stereo unspecified) | 3.38%
COc1c(CNC2CCc3ccccc32)c(C(C)C)nn1C (stereo unspecified) | 24.65%
O=C(Nc1ccc(Cl)cc1C(=O)NCCN1CCOCC1)c1ccco1 | 60.47%
Nc1nc(C(=O)NCC2CCC3(CCNCC3)CO2)cs1 (stereo unspecified) | -51.85%

SMILES | INHIBITION
Cc1cccc(N2CCN(CCC(=O)NCc3cnc(C)cn3)CC2)c1 | -39.01%
CCn1nc(C)c(CNC(=O)c2nnc3ccccc3n2)c1C | 70.37%
Cc1cc(CNC(=O)CC2CN(C(=O)OC(C)(C)C)C2)ccc1F | 21.97%
CC(C)C(=O)N1Cc2ccccc2CC2(CCCCN2C)C1 (stereo unspecified) | 6.2%
CNC(=O)c1cccc(NC(=O)NCc2ccccc2)c1C | -7.16%
CC1c2ccc(F)cc2CCN1C(=O)c1[nH]c(=O)[nH]c(=O)c1N (stereo unspecified) | -36.67%
Cc1nccc(NCc2cc3n(n2)CCCN(C(=O)C2CCC2)C3)n1 | 55.7%
O=C(c1c[nH]cn1)N1CCCn2c(CN3CCCCC3)nnc2C1 | 51.26%
CN(Cc1ccno1)C(=O)c1cccc(CC2CCNCC2)c1 | 38.67%
Cc1cc(F)ccc1NS(=O)(=O)c1cc2c(c(C(=O)O)c1)OCCO2 | -1.02%
O=C(Cc1ccc2c(c1)OCCO2)NCCc1nnc2n1CCC2 | -29.94%
O=C(NCCN1CCCCC1)c1scnc1Cl | -9.66%
CC(Cn1cc(Br)cn1)C(=O)Nc1ccc(Br)cn1 (stereo unspecified) | -84.37%
COCCO[C@H]1CCN(C(=O)c2cc(C)on2)[C@H]1Cc1ccccc1 | 62.46%
CCOc1ccccc1C(CC(=O)Nc1ccccc1)NC(C)=O (stereo unspecified) | 23.45%
NC(=O)N1CCCN(CCCSCc2ccccc2)CC1 | -16.28%
CN(C)CC1CN(Cc2nc(-c3cccnc3)no2)CCO1 (stereo unspecified) | 52.17%
CC1CS(=O)(=O)CCN1CCCc1ccc(Cl)cc1 (stereo unspecified) | -15.12%
CC(C)n1ccnc1CN1CCOC(C)(C(=O)N2CCOCC2)C1 (stereo unspecified) | 13.58%
Cc1nc2n(n1)CC(NCc1cnn(-c3ccccc3)n1)CC2 (stereo unspecified) | 24.88%
CC(C)NC(=O)CC1COC2(CCN(Cc3ccco3)CC2)C1 (stereo unspecified) | 43.58%
Cc1nc(S(=O)(=O)N2CCc3[nH]nc(CCC(C)C)c3C2)cn1C | 26.75%

SMILES | INHIBITION
CN(C(=O)c1cccc(NCc2cccs2)c1)C(C1CC1)C1CC1 | 29.41%
c1cn2c(n1)CN(C1CCOCC1)CC(CN1CCCC1)C2 (stereo unspecified) | 29.95%
CC(C(=O)Nc1ncccn1)N1CCC(n2ccnc2)CC1 (stereo unspecified) | 61.56%
COCc1nn(CC2CC2)c2c1CN(Cc1cccs1)CC2 | 51.26%
COc1ccccc1OCCN1CCC(N2CCNC2=O)CC1 | 3.86%
Cn1ccnc1CN(CCO)C(=O)c1cnc2ccccc2c1 | 29.71%
CN1[C@H](CN2CCCC2)C[C@@H]2CN(C(=O)Cc3cccs3)CC[C@@H]21 | 10.62%
CN(Cc1noc(C2CC2)n1)C1CCN(CCS(C)(=O)=O)C1 (stereo unspecified) | -6.15%
CC(C(=O)N1CCN(Cc2ccc3c(c2)OCO3)CC1)n1ccnc1 (stereo unspecified) | 17.98%
O=C1NCC2(CCN(C(=O)c3ccc4c(c3)CCCO4)CC2)O1 | 50.59%
CS(=O)(=O)CCC(=O)Nc1ccsc1 | 10.22%
CCC(C(=O)N(C)Cc1cc(COC)[nH]n1)n1cccn1 (stereo unspecified) | 19.12%
Cc1ccc(NS(=O)(=O)C=c2[nH]c(=O)n3cccc3c2=O)cc1 | -68.56%
CCN1CCN(C2CCN(Cc3nnc(C4CC4)o3)CC2)C1=O | -8.9%
Cc1nn(C)c(N2CCOCC2)c1CNCc1ccnn1C | 8.06%
CCc1cc(NCC(O)CN2CCCCC2)n2ncnc2n1 (stereo unspecified) | 16.01%
Cc1cnn(CC2CCCN2Cc2nc3ccccc3n2C)c1 (stereo unspecified) | 9.9%
CC(NCc1ccncc1)c1cc2c(cc1Br)OCCO2 (stereo unspecified) | 42.7%
Cc1noc(C)c1CN1CC2(CCCCN2C)CC1=O (stereo unspecified) | 21.57%
CN(C(=O)Nc1nncs1)C1CCN(c2ccccc2Cl)C1=O (stereo unspecified) | 2.06%
CC=C(C)C(=O)NS(=O)(=O)c1ccc(C(F)(F)F)cn1 | -31.15%
O=C(c1cnccn1)N1C[C@@H](OCc2cccnc2)[C@H]2OCCC[C@H]21 | -39.95%

SMILES | INHIBITION
CC(O)CN1CCN(C(=O)c2cccn2Cc2ccccc2)CC1 (stereo unspecified) | 15.28%
O=C(NCCc1nnc2n1CCCCC2)N1CCC2(CCCC2)CC1 | 55.36%
CCCNC(=O)c1cc2c(nc1O)CCC(C)C2 (stereo unspecified) | 44.39%
COc1c(CNCCNC(=O)c2ccccc2)c(C)nn1C | 33.82%
CNC(=O)c1cccc(NC(=O)Cn2nc(-c3cccs3)oc2=O)c1 | 17.39%
Cc1nc(CO[C@@H]2CN(Cc3cccs3)[C@@H]3COC[C@@H]32)cs1 | 26.01%
Cn1ccnc1CN1CCC(CNS(=O)(=O)c2cccnc2)C1 (stereo unspecified) | -43.75%
Cc1nc(C)c(CC(=O)N2C[C@H]3CC[C@@H](C2)N(CC2CC2)C3)s1 | -38.36%
CC(CC(=O)NCCCn1cccn1)c1cccnc1 (stereo unspecified) | 74.51%
CN(Cc1ccc(Cl)s1)C(=O)c1cccc(OCC(N)=O)c1 | 26.14%
Cc1cncc(C(=O)N2CCN(c3cnn(C)c(=O)c3)CC2)c1 | 41.05%
Cn1cnc2c1CCN(Cc1cccc(C(N)=O)c1)C2 | 74.87%
CCN1CCN(C(=O)c2scnc2C)CC1 | -25.82%
COc1ccc(-c2noc(C3CC(C(C)C)=NO3)n2)cc1 (stereo unspecified) | 7.37%
CCCN1CCN(C(=O)c2ccc3ccccc3n2)[C@H]2CS(=O)(=O)C[C@H]21 | 57.21%
Cc1ccc(C2CCCCCN2CCNS(C)(=O)=O)o1 (stereo unspecified) | 48.21%
Cc1nn(C)c2cnn(Cc3ccc(C(=O)N4CCN(C)CC4)o3)c12 | 1.33%
Cc1ccc(CN2CCn3c(CN(C)C(C)C)cnc3C2)s1 | 18.2%
